Shn3 3UTR inh: inhibitors of Schnurri-3 3'UTR reporter in osteoblasts; AID 588674; Clone20 osteoblast Shn3 3'UTR firefly luciferase, 24 h; 0.52% of 360,000 active; inhibition, % at 12.5 µM;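 active means mean inhibition of at least 75% with every replicate also reaching 75%; inconclusive means mean inhibition at least 75% but some replicate below; inactive means mean inhibition below 75%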;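 further: 0% = median of neutral control wells and 100% = pilot-screen positive control compound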
KKLEB tox: counter-screen for CF NF-kB inhibitors: cytotoxicity; KKLEB CF airway cells viability, ATPlite luminescence, overnight; stronger effect = lower value; cells stimulated with P. aeruginosa culture filtrate; activity change (cytotoxicity), % at 5 µM; 0.36% of 360,000 active; AID 602141;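 active means corrected activity change at or below -50% at 5 µM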
PAX8 inh HTS: PAX8 transcriptional activity inhibition | AID 652154 | inhibition, % at 12.6 µM | 1.2% of 360,000 active | RMG-I TPO-luciferase reporter, SteadyGlo, 24 h;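 active means mean replicate inhibition at least 60% with every replicate also reaching 60%; inconclusive means only one of the two criteria is met; inactive means mean below 60% and not all replicates reaching 60%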;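 further: luciferase light reporting Pax8 driven TPO promoter activity; plate controls were median of neutral control wells for no effect and mitoxantrone controls for full effect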
LGR2 inh: inhibitors of bursicon-induced Drosophila LGR2 receptor cAMP signaling | inhibition, % at 9.99 µM | 0.35% of 380,000 active | AID 720647 | HEK293 LGR2, CRE-luciferase, bursicon-stimulated, 4 h;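 active means drop in luminescence signal, shown as inhibition above about 50% in the replicate tests, limit read from the data, passing the limit was not always enough; inconclusive means probably only some replicates passing the limit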;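 further: agonist challenge used bursicon conditioned medium at about half maximal strength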
CF NFkB inh: inhibitors of cystic fibrosis induced NF-kB. KKLEB NF-kB-GFP reporter, PAF-induced, GFP fluorescence overnight. inhibition, % at 5 µM. 0.86% of 360,000 active. AID 588850;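 active means at least 50% inhibition at 5 µM, scaled per plate between neutral and stimulator controls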;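 further: PAF is a Pseudomonas aeruginosa culture filtrate used as stimulus; plate controls were PAF-stimulated DMSO wells for no effect and unstimulated DMSO wells for full effect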
EWS-Fli block: blocks EWS/Fli oncoprotein-driven transcription. A673 NR0B1-luciferase reporter, viability-normalised. inhibition, % at 12.6 µM. 0.67% of 350,000 active. AID 651661;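 active means mean inhibition of at least 50% after viability correction, with every replicate also passing that limit; inconclusive means mean reaches 50% but only one of two replicates passes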;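 further: firefly luciferase signal divided by Alamar Blue viability fluorescence both relative to DMSO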
Starred values were filed as active, the others as inactive. In the library only some 2% were active in any assay of this set; here they are far more common.

What do the screens show for `C[C@@H]1CCCCO[C@H](CN(C)Cc2ccc(C(F)(F)F)cc2)[C@@H](C)CN([C@@H](C)CO)C(=O)c2cc(NS(=O)(=O)c3cccs3)ccc2O1`?
PAX8 inh HTS: 89*; LGR2 inh: 20; EWS-Fli block: 10

Results for COc1ccc(NC(=O)Nc2ccc3c(c2)CC(=O)N([C@@H](C)CO)C[C@@H](C)[C@H](CN(C)CC2CCCCC2)O3)cc1 ?
PAX8 inh HTS: 36; LGR2 inh: 0; EWS-Fli block: 0

How did CC[C@@H]1CCC[C@@H](O)[C@@H](C)C(=O)O[C@H](C)[C@@H](C)C/C=C(C)/C(OC)=C\C(=O)N(C)C([C@@H](C)CC)C(=O)N(C)[C@@H](C(C)C)C(=O)N(C)[C@@H](COC)C(=O)N2CCC[C@H]2C(=O)N(C)[C@@H](C(C)C)C(=O)N2CCC[C@H]2C(=O)O1 (some centres undefined) do in these assays?
Shn3 3UTR inh: 81; KKLEB tox: 3; PAX8 inh HTS: 88*; LGR2 inh: 26; CF NFkB inh: 20; EWS-Fli block: 20

What do the screens show for `O=C(Nc1ccc(F)c(F)c1)c1ccc(F)c(S(=O)(=O)N2CCC3(CC2)OCCO3)c1`?
Shn3 3UTR inh: 84*; KKLEB tox: 2; PAX8 inh HTS: 23; LGR2 inh: -3; CF NFkB inh: 10; EWS-Fli block: 26

How did C[C@@H]1CN([C@@H](C)CO)C(=O)c2cc(N(C)C)ccc2O[C@H]1CN(C)S(=O)(=O)c1ccc(F)cc1 do in these assays?
PAX8 inh HTS: 1; LGR2 inh: 14; EWS-Fli block: -1

How did O=C(NC(=S)Nc1cccc(NC(=S)NC(=O)c2ccccc2)c1)c1ccccc1 do in these assays?
Shn3 3UTR inh: -25; KKLEB tox: 2; PAX8 inh HTS: -70; LGR2 inh: -48; CF NFkB inh: 12; EWS-Fli block: -49

What do the screens show for `COc1ccc(-n2sc3ccc(F)cc3c2=O)cc1`?
Shn3 3UTR inh: -5; KKLEB tox: -4; PAX8 inh HTS: -11; LGR2 inh: inconclusive; CF NFkB inh: 35; EWS-Fli block: -27

Results for C[C@@H]1CN([C@H](C)CO)C(=O)c2cc(NC(=O)c3ccccc3)ccc2O[C@@H](C)CCCCO[C@H]1CN(C)S(=O)(=O)c1ccc(F)cc1 ?
PAX8 inh HTS: 3; LGR2 inh: -11; EWS-Fli block: 6

Results for CC=Cc1ccc2n(c1=O)C[C@@H]1[C@@H](CO)[C@H](C(=O)NCc3ccncn3)N(C(=O)C3CCCC3)[C@H]21 (mixture of isomers) ?
PAX8 inh HTS: -13; LGR2 inh: -7; EWS-Fli block: -4

Results for COCc1cc(C)nc2sc(C(=O)Nc3ccc(OC)cc3)c(N)c12 ?
Shn3 3UTR inh: -28; KKLEB tox: -2; PAX8 inh HTS: -92; LGR2 inh: -22; CF NFkB inh: -14; EWS-Fli block: -117

What do the screens show for `CCN(CC)c1ccc(C(=C2C=CC(=[N+](CC)CC)C=C2)c2ccc(N(CC)CC)cc2)cc1`?
Shn3 3UTR inh: 89*; KKLEB tox: -101*; PAX8 inh HTS: 113*; CF NFkB inh: 92*; EWS-Fli block: 34

Results for C[C@@H]1CN([C@@H](C)CO)C(=O)c2cc(NS(=O)(=O)c3cccs3)ccc2O[C@@H](C)CCCCO[C@H]1CN(C)Cc1ccc(C(F)(F)F)cc1 ?
PAX8 inh HTS: 84*; LGR2 inh: 41; EWS-Fli block: 17

What do the screens show for `O=C(C[C@H]1CC[C@@H]2[C@H](COC[C@H](O)CN2C(=O)Cc2ccccc2)O1)NC1Cc2ccccc2C1`?
PAX8 inh HTS: 13; LGR2 inh: 6; EWS-Fli block: -122

How did CCN(CC)S(=O)(=O)c1cccc(NC(=O)CNc2cccc(S(=O)(=O)N3CCCC3)c2)c1 do in these assays?
Shn3 3UTR inh: 87*; KKLEB tox: -3; LGR2 inh: 10; CF NFkB inh: 18; EWS-Fli block: 20

What do the screens show for `CCN(CC)c1ccc(C(=C2C=CC(=[N+](CC)CC)C=C2)c2ccccc2)cc1`?
Shn3 3UTR inh: 97*; KKLEB tox: -86*; PAX8 inh HTS: 113*; LGR2 inh: 105*; CF NFkB inh: 85*; EWS-Fli block: 40

What do the screens show for `Cc1cc(C(=O)COc2cccnc2[N+](=O)[O-])c(C)n1-c1ccccc1`?
Shn3 3UTR inh: 90*; KKLEB tox: 0; PAX8 inh HTS: 13; LGR2 inh: -19; CF NFkB inh: 9; EWS-Fli block: 31

Results for COc1ccc(/C=N/NC(=O)c2ccc(-c3ccccc3)cc2)cc1O ?
Shn3 3UTR inh: 7; KKLEB tox: 9; PAX8 inh HTS: -7; LGR2 inh: 8; CF NFkB inh: 28; EWS-Fli block: 9

Results for COc1ccc(-c2cnc3c(c2)C(=O)N([C@@H](C)CO)C[C@H](C)[C@@H](CN(C)C(=O)C2CCCCC2)O3)cc1 ?
PAX8 inh HTS: 29; LGR2 inh: -4; EWS-Fli block: 8

How did CN1CCN(C(=O)C[C@@H]2CC[C@@H](NC(=O)Cc3ccccn3)[C@@H](CO)O2)CC1 do in these assays?
PAX8 inh HTS: 7; LGR2 inh: 28; EWS-Fli block: 0

Results for C[C@H](CO)N1C[C@H](C)[C@@H](CN(C)Cc2ccc(-c3ccccc3)cc2)Oc2ccc(NS(=O)(=O)c3ccc(F)cc3)cc2CC1=O ?
PAX8 inh HTS: 76*; LGR2 inh: 3; EWS-Fli block: 12

How did Cc1ccc[n+](C2=C([O-])c3ccccc3C(=O)C2=O)c1 do in these assays?
PAX8 inh HTS: 26; LGR2 inh: -10; EWS-Fli block: -22

What do the screens show for `C[C@H]1CCCCO[C@@H](CN(C)Cc2ccc(C(F)(F)F)cc2)[C@@H](C)CN([C@@H](C)CO)C(=O)c2cc(NC(=O)Nc3ccc(F)cc3)ccc2O1`?
PAX8 inh HTS: 105*; LGR2 inh: -32; EWS-Fli block: 19

Results for Cc1cccc(-c2nc3cc(NC(=O)C4CCCO4)ccc3o2)c1 (centres undefined) ?
Shn3 3UTR inh: -12; KKLEB tox: -10; PAX8 inh HTS: -11; LGR2 inh: 59*; CF NFkB inh: -8

What do the screens show for `COc1cc([C@@H]2c3cc4c(cc3[C@H](O)[C@H]3COC(=O)[C@H]23)OCO4)cc(OC)c1OC`?
Shn3 3UTR inh: 10; KKLEB tox: -28; PAX8 inh HTS: 95*; LGR2 inh: -58; CF NFkB inh: 51*; EWS-Fli block: 72*

How did O=C(C[C@@H]1C=C[C@H](NC(=O)CCN2CCCCC2)[C@@H](CO)O1)Nc1ccc(-c2ccccc2)cc1 do in these assays?
PAX8 inh HTS: -2; LGR2 inh: -3; EWS-Fli block: -10

Results for COc1ccc(CN(C)C[C@@H]2Oc3ccc(N(C)C)cc3CC(=O)N([C@@H](C)CO)C[C@@H]2C)cc1 ?
PAX8 inh HTS: -10; LGR2 inh: -6; EWS-Fli block: -9

Results for CC(C)CC#Cc1ccc([C@@H]2[C@@H](CO)N3C(=O)CN(S(=O)(=O)c4cccc(F)c4)C[C@@H]23)cc1 ?
LGR2 inh: 10; EWS-Fli block: 0

How did CCOc1ccccc1C(=O)N(Cc1ccccc1)Cc1cc2cc3c(cc2[nH]c1=O)OCCO3 do in these assays?
Shn3 3UTR inh: -7; KKLEB tox: -62*; LGR2 inh: 25; CF NFkB inh: 48

What do the screens show for `C[C@H](CO)N1C[C@H](C)[C@@H](CN(C)Cc2ccc(Cl)c(Cl)c2)Oc2ccc(NC(=O)CCN3CCOCC3)cc2CC1=O`?
PAX8 inh HTS: 3; LGR2 inh: 18; EWS-Fli block: -5

How did COc1ccc(/C=N/n2cnc3c([nH]c4ccc(C)cc43)c2=O)cc1CN1CCCC1 do in these assays?
Shn3 3UTR inh: -16; KKLEB tox: -3; PAX8 inh HTS: 20; LGR2 inh: 6; CF NFkB inh: -8; EWS-Fli block: 59*

Source: PubChem (several laboratories)
